# Reference: PubChem BioAssay (NCATS)
# Results filed as inconclusive are left out. Active and inactive are the calls of the source. The call rests on the fitted dose curve; in most records, active means well fitted curve in the direction sought with a large enough effect; inconclusive means small, poorly fitted or top-dose-only effect, or another doubt; inactive means no such curve, though single readings can be large; an effect the other way counts as inactive or inconclusive.
# Columns and labels:
# [1] = Quantitative High-Throughput drug screen in 47 multiple myeloma cell lines against the NCATS MIPE library collection: KMM1_JCRB cell viability assay (AID 1918960); further: nearly all actives have a fitted effect of over 30% in size
# Procedure, shortened: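 Myeloma cells, 500 per well, were exposed to MIPE 4.0 drugs by pin transfer for 48 h at 37 °C, 5% CO2. Viability was read as ATP luminescence with CellTiter-Glo, normalised to DMSO-only (100%) and medium-only (0%) wells.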
# [2] = Quantitative High-Throughput drug screen in 47 multiple myeloma cell lines against the NCATS MIPE library collection: Karpas417_ECACC cell viability assay (AID 1918961); details: Karpas417 myeloma viability, CellTiter-Glo ATP luminescence, 48 h; viability (% of DMSO): at 45.8 µM (top of the series)
# Procedure, shortened: (§1)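 We plated 500 myeloma cells per well, pinned in MIPE 4.0 compounds, and incubated for 48 hours at 37C. ATP was then quantified with CellTiter-Glo, with DMSO and media-only wells defining 100% and 0%.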
# [3] = Quantitative High-Throughput drug screen in 47 multiple myeloma cell lines against the NCATS MIPE library collection: JIM3_ECACC cell viability assay (AID 1918963; further: nearly all actives have a fitted effect of over 35% in size)
# Procedure, shortened: (§2)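 Primary qHTS used for cherry-picking: cells at 500/well, library compounds for 48 h (37C, 5% CO2), luminescent ATP assay.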
# [4] = Quantitative High-Throughput drug screen in 47 multiple myeloma cell lines against the NCATS MIPE library collection: JJN3_DSMZ cell viability assay (AID 1918966; further: nearly all actives have a fitted effect of over 50% in size)
# Procedure, shortened: (§3)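 Inhibition of cell viability is measured here. Each line was plated at 500 cells per well, treated with MIPE 4.0 drugs, kept 48 hours at 37C, then assayed for ATP content by CellTiter-Glo luminescence.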
# [5] = Quantitative High-Throughput drug screen in 47 multiple myeloma cell lines against the NCATS MIPE library collection: KMS27_JCRB cell viability assay (AID 1918970); further: nearly all actives have a fitted effect of over 30% in size
# Procedure, shortened: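 KMS27_JCRB myeloma cells, 500 per well, exposed 48 h at 37 C, 5% CO2 to MIPE 4.0 compounds. Viability from ATP by CellTiter-Glo luminescence, normalized to DMSO (100%) and medium-only (0%) wells.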
# [6] = Quantitative High-Throughput drug screen in 47 multiple myeloma cell lines against the NCATS MIPE library collection: KMS12BM_JCRB cell viability assay (AID 1918971); further: nearly all actives have a fitted effect of over 35% in size
# Procedure, shortened: (§4)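 Steps: seed 500 cells per well; pin-transfer MIPE 4.0 library; incubate 48 h at 37C, 5% CO2, humidified; add CellTiter-Glo, 5 min room temperature; read luminescence.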
# [7] = Quantitative High-Throughput drug screen in 47 multiple myeloma cell lines against the NCATS MIPE library collection: KMS12PE_JCRB cell viability assay (AID 1918972); further: nearly all actives have a fitted effect of over 30% in size
# Procedure, shortened: as §1
# [8] = Quantitative High-Throughput drug screen in 47 multiple myeloma cell lines against the NCATS MIPE library collection: KMS20_JCRB cell viability assay (AID 1918973); further: nearly all actives have a fitted effect of over 45% in size
# Procedure, shortened: as §3
# [9] = Quantitative High-Throughput drug screen in 47 multiple myeloma cell lines against the NCATS MIPE library collection: KMS21BM_JCRB cell viability assay (AID 1918974); details: ATP luminescence, 48 h; viability: at 45.8 µM (top of the series)
# Procedure, shortened: as §3
# [10] = Quantitative High-Throughput drug screen in 47 multiple myeloma cell lines against the NCATS MIPE library collection: KMS26_JCRB cell viability assay (AID 1918975); further: nearly all actives have a fitted effect of over 45% in size
# Procedure, shortened: as §4
# [11] = Quantitative High-Throughput drug screen in 47 multiple myeloma cell lines against the NCATS MIPE library collection: MMM1_PLB cell viability assay (AID 1918976); further: nearly all actives have a fitted effect of over 35% in size
# Procedure, shortened: (§5)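 Plated at 500 cells per well, myeloma lines received MIPE 4.0 compounds by pin tool. Following 48 h culture at 37 °C, CellTiter-Glo luminescence gave viability relative to DMSO and media-only controls.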
# [12] = Quantitative High-Throughput drug screen in 47 multiple myeloma cell lines against the NCATS MIPE library collection: NCIH929_DSMZ cell viability assay (AID 1918978); further: nearly all actives have a fitted effect of over 35% in size
# Procedure, shortened: as §5
# [13] = Quantitative High-Throughput drug screen in 47 multiple myeloma cell lines against the NCATS MIPE library collection: MM1S_ATCC cell viability assay (AID 1918980); further: nearly all actives have a fitted effect of over 45% in size
# Procedure, shortened: as §5
# [14] = Quantitative High-Throughput drug screen in 47 multiple myeloma cell lines against the NCATS MIPE library collection: KHM11_PLB cell viability assay (AID 1918962); further: nearly all actives have a fitted effect of over 35% in size
# Procedure, shortened: as §2
# [15] = Quantitative High-Throughput drug screen in 47 multiple myeloma cell lines against the NCATS MIPE library collection: Karpas25_ECACC cell viability assay (AID 1918968; further: nearly all actives have a fitted effect of over 35% in size)
# Procedure, shortened: as §3
# [16] = Quantitative High-Throughput drug screen in 47 multiple myeloma cell lines against the NCATS MIPE library collection: MOLP8_DSMZ cell viability assay (AID 1918977); further: nearly all actives have a fitted effect of over 45% in size
# Procedure, shortened: as §5
# [17] = Quantitative High-Throughput drug screen in 47 multiple myeloma cell lines against the NCATS MIPE library collection: INA6_PLB cell viability assay (AID 1918965; further: nearly all actives have a fitted effect of over 55% in size)
# Procedure, shortened: as §1
# [18] = Quantitative High-Throughput drug screen in 47 multiple myeloma cell lines against the NCATS MIPE library collection: OCIMY1_PLB cell viability assay (AID 1918979); further: nearly all actives have a fitted effect of over 35% in size
# Procedure, shortened: as §5
# Potency means the concentration at half of the fitted maximal effect.
SMILES,Potency [1],Potency [2],Potency [3],Potency [4],Potency [5],Potency [6],Potency [7],Potency [8],Potency [9],Potency [10],Potency [11],Potency [12],Potency [13],Potency [14],Potency [15],Potency [16],Potency [17],Potency [18]
O=[N+]([O-])c1ncc[nH]1,inactive,inactive,inactive,inactive,inactive,16600 nM (active),inactive,inactive,inactive,inactive,3320 nM (active),inactive,inactive,–,–,–,–,–
CN1[C@H]2CC(O)C[C@H]1[C@H]1O[C@H]12 (stereo not given in full),inactive,–,9350 nM (active),18700 nM (active),inactive,18700 nM (active),inactive,11800 nM (active),–,16600 nM (active),20900 nM (active),2640 nM (active),18700 nM (active),14800 nM (active),5900 nM (active),13200 nM (active),–,–
CC(C)(O)C=CC(=O)[C@](C)(O)[C@H]1[C@H](O)C[C@]2(C)[C@@H]3CC=C4[C@@H](C=C(O)C(=O)C4(C)C)[C@]3(C)C(=O)C[C@@]12C,59 nM (active),8.3 nM (active),105 nM (active),37.2 nM (active),20.9 nM (active),1180 nM (active),41.8 nM (active),18.7 nM (active),14.8 nM (active),37.2 nM (active),1320 nM (active),46.9 nM (active),41.8 nM (active),41.8 nM (active),29.6 nM (active),46.9 nM (active),14.8 nM (active),105 nM (active)
